Pf growth 96h: inhibits malaria parasite growth, 96 h | P. falciparum luciferase reporter growth, 96 h | Potency, µM (doses to about 28.7 µM), for the others: at the top dose activity change, negative = inhibition, actives largely listed as inhibitors | actives 6.9% (n = 320,000); note: potency is the fitted concentration of half-maximal effect; % is set by controls: 0 for no effect and ±100 for the full control effect
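Plates of compound plus infected erythrocytes (2% hematocrit, 0.05% parasitemia final) incubate 96 hours, 37 C, 5% CO2. Detection reagent added; reduced luminescence from the parasites' luciferase reporter flags inhibition.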
HCV inhibitor: HCV inhibition; actives 3.4% (n = 340,000); Potency, µM (highest dose often 41.8 µM), inactives show top-dose activity change, negative = inhibition, hits mostly inhibitors; Huh7.5.1 HCVcc-Cre infection, luciferase reporter, 44 h; note: potency is the fitted concentration of half-maximal effect; % is set by controls: 0 for no effect and ±100 for the full control effect
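Cells (1,000/well) were plated 4 h before compound, then infected with HCVcc-Cre virus (~0.5 moi). After 44 h further culture, infection was read as luciferase luminescence following a 15 min substrate incubation at room temperature.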
CHX counter: counter-screen for Shiga toxin inhibitors: cycloheximide protein synthesis inhibition. actives 12% (n = 300,000). AID 2314. cell reporter, cycloheximide protein synthesis inhibition counterscreen. max response, %; in the data active = max response mostly above about 13%, no sharp cut-off; inactive = mostly below about 14%; note: read at 38.3 µM for the half of the compounds with a filed dose; 0% is about no effect
AMA1-RON2 inh: inhibitors of Plasmodium falciparum AMA1-RON2 interaction; Potency, µM (series often up to 58.2 µM), without a hit: top-dose activity change, negative = inhibition, usual class: inhibitors; AlphaScreen AMA1-biotinylated RON2 peptide binding; actives 0.2% (n = 360,000); AID 720542;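 note: potency is the fitted concentration of half-maximal effect; 0% = vehicle wells and -100% = peptide control; nearly all actives have a fitted effect of over 45% in size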
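AMA1 (3D7) with his tag at 25 nM final met compounds first, then biotinylated RON2 peptide at 25 nM; detection used donor plus acceptor beads, 10 µg/mL apiece, read by AlphaScreen after 30 min at room temperature.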
Shiga inhibitor: Shiga toxin inhibition. Vero cells, Shiga toxin protein synthesis inhibition reporter. inhibition, % at 38.7 µM. actives 9.2% (n = 290,000). AID 2315; in the data active = inhibition mostly above about 28%, no sharp cut-off; inactive = mostly below about 43%; note: 0% is about no effect
Pf growth 48h: inhibits P. falciparum growth in the first generation, 48 h; P. falciparum luciferase growth in erythrocytes, 48 h; Potency, µM (series often up to 28.7 µM), without a hit: at the highest dose activity change, negative = inhibition, hits mostly inhibitors; actives 5.9% (n = 310,000); AID 504832; note: potency is the fitted concentration of half-maximal effect; % is set by controls: 0 for no effect and ±100 for the full control effect
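Luciferase-expressing P. falciparum in infected erythrocytes (2% hematocrit, 0.1% parasitemia final) in RPMI 1640/0.5% Albumax were exposed to compound for 48 hours at 37 C, 5% CO2; growth read as luminescence.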
* hit, by the source's call; ? = inconclusive; / = no result shown; [ ] = remark or other dose. Shown are actives, neighbours in structure and some others; about 21% of the full set was active somewhere. Unless noted, calls come from the whole dose curve; as a rule, active = well fitted curve in the direction sought with a large enough effect; inconclusive = small, poorly fitted or top-dose-only effect, or another doubt; inactive = no such curve, though single readings can be large; an effect the other way counts as inactive or inconclusive.

SMILES	Pf growth 96h	HCV inhibitor	CHX counter	AMA1-RON2 inh	Shiga inhibitor	Pf growth 48h
CCCCc1ccc(NC(=S)NCc2ccccc2OC)cc1	-19.9%	4.3%	-3.2	-6.0%	-30.5	?
CC(OC(=O)C1=Cc2ccccc2OC1)C(=O)NC(C)(C)C (configuration not stated)	-7.8%	-25.5%	-0.7	3.2%	-10.3	17.5%
CCOCCn1c(C(C)O)nc2ccccc21 (configuration not stated)	3.7µM*	-11.9%	10.7	0.0%	-9.6	25.1%
CCN(CC(=O)NC(C)(C)C)C(=O)COc1c(Cl)cc(Cl)c2ccc(C)nc12	?	?	2.7	82.3%	-5.4	?
CC1(C)c2ccccc2-n2c1cc1oc(=O)cc(O)c1c2=O	-21.0%	-14.1%	-1.8	2.3%	-4.7	-16.6%
Cc1cccc2c(SCC(N)=O)nc(-c3ccccc3)nc12	167.2%	7.08µM*	-4.2	-0.1%	-3.9	10.0%
Cc1cc2nc(-c3ccco3)c(Cc3ccccc3C(F)(F)F)n2c(C)c1Br	/	/	/	-0.7%	/	/
O=C(Nc1ccc(F)c(Cl)c1)N1CCCC1	4.8%	12.7%	-2.7	0.5%	-2.2	-3.5%
CCOc1ccc(-c2nnc(SCC(=O)Nc3ccc4c(c3)c3ccccc3n4CC)n2N)cc1	?	3.98µM*	3.5	?	16.7	-44.3%
c1ccc(CCNc2ccc3ncc(-c4cccc5ccccc45)n3n2)nc1	/	/	/	-2.4%	/	/
COc1cccc(NC(=O)/C=C/c2ccco2)c1	257.9%	-9.4%	52.2*	-3.5%	140.5*	306.3%
CCc1cccc(OCC2Cn3c(nc4c3c(=O)[nH]c(=O)n4C)O2)c1 (configuration not stated)	11.7µM*	-15.9%	-2.0	5.4%	-3.7	5.1%
Cc1cc(C)c2c(CC(=O)NC3CCS(=O)(=O)C3)coc2c1 (configuration not stated)	?	-3.1%	9.2	7.1%	13.2	22.2%
CCOc1ccc(N2CC(C(=O)Nc3ccncc3)CC2=O)cc1 (configuration not stated)	9.8%	8.0%	4.5	11.8%	-15.2	12.4%
CN(C)C(=O)CNC(=O)CN1C(=O)NC2(CCCc3sccc32)C1=O (configuration not stated)	29.6%	17.1%	-5.1	-8.4%	-8.7	23.7%
N=C(N)n1cccn1	-6.5%	/	/	/	/	-10.0%
CCCC[C@@H]1C[C@H]1[C@@H](NC(=O)c1ccccc1)c1ccccc1C(F)(F)F	?	?	-1.2	3.1%	4.1	?
Cn1c(CNC(=O)c2ccco2)nnc1SCCOc1ccccc1	1.3%	-1.1%	-2.2	17.3%	-6.8	7.2%
CCOC(=O)c1ccccc1NC(=O)c1cn(CC)c2nc(C)ccc2c1=O	-5.4%	?	40.4*	-16.5%	63.6*	266.2%
CCOC(=O)c1cnc2c(C)cc(C)cc2c1NCCCN1CCOCC1	4.2%	-29.6%	1.3	10.9%	-6.3	?
CCOC(=O)c1nc(C)sc1-c1ccnn1S(=O)(=O)c1cccc(Cl)c1	4.2%	-1.1%	1.0	-0.8%	16.8	-15.3%
Cc1ccc(S(=O)(=O)N2CCN(c3ccccc3)CC2)c(C)c1	326.7%	-29.1%	1.9	1.5%	/	2.2%
Cc1ccc(OCc2nc(C#N)c(NCCCn3ccnc3)o2)cc1	/	-11.6%	-4.7	-15.1%	-24.0	-17.9%
O=C(c1cc(-c2ccc(Cl)cc2)on1)N1CCOCC1	1.8%	3.3%	29.2*	0.7%	110.6*	152.6%
Cn1cccc1-c1cc(C(=O)N/N=C/c2ccc(Cl)cc2)[nH]n1	491.8%	?	-6.6	8.9%	2.7	-23.2%
CCN(CC)c1ccc(N=Cc2c(O)n(Cc3ccco3)c(=O)[nH]c2=O)cc1	?	10.3%	0.6	-19.1%	-2.4	11.7µM*
COCc1ccccc1C1=CC(=O)C[C@H](c2ccc(OC)cc2)C1	8.1%	1.9%	/	-1.6%	/	32.6%
Nc1ccc(C(=O)OCc2nc3ccccc3s2)cc1	62.0%	4.3%	56.2*	-3.2%	87.1*	40.6%
O=[N+]([O-])c1ccc(Oc2cccc(F)c2)c2ccncc12	/	3.98µM*	-2.9	-22.5%	-13.1	?
CCC(=O)c1ccc(OCC(=O)OC(C)C(=O)N2CCc3ccccc32)cc1 (configuration not stated)	3.7%	22.3%	/	-8.7%	/	3.8%
